Bioassay records from PubChem.
The entries come from a sample that favours hits as a whole.
Pf Dd2 inh: qHTS Primary assay for Inhibitors of Plasmodium falciparum Dd2 growth in vitro | AID 1347417, 2020 | Potency, µM (series often up to 28.9 µM), for inactives: at the top dose activity, negative = inhibition, most hits filed as inhibitors | P. falciparum Dd2 growth, SYBR Green, 72 h | actives 4.3% (n = 120,000); active means well fitted inhibition curve with a large enough effect;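 further: plate controls were DMSO vehicle for no effect and reference drug for full effect; nearly all actives have a fitted effect of over 65% in size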
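Readout: SYBR Green fluorescence, 485 nm excitation, 535 nm emission, after ~16 h lysis at 37C. Before that, Dd2-infected red cells (2.5% hematocrit) grew 72 h with compound, 29 uM top final concentration.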
* hit, by the source's call; i = inactive; [ ] = remark or other dose. Potency means the concentration at half of the fitted maximal effect.

SMILES	Pf Dd2 inh
Clc1ccc(-c2cnc([C@@H]3COCCN3Cc3ccccc3)[nH]2)s1	i
O=C1CCCN1CCCN1C(=O)[C@@H]2C[C@@H](O)CN2C2(CN(Cc3ccccc3)C2)C1=O	-8%[44.1 µM]
COC(=O)[C@@H]1Cc2c([nH]c3ccccc23)[C@H]2C[C@@H](NCCN3CCOCC3)C[C@@H](c3ccc(F)cc3)N21	-15%
CC(=O)N1CCC(N2CCC[C@H]2c2nc(-c3ccc(N4CCC(C(N)=O)CC4)nc3)no2)CC1	i
Cc1cc(C)c2c(=O)cc(C(=O)Nc3sc4c(c3C(=O)NCc3cccnc3)CCCC4)oc2c1	27%
COc1ccc(-c2noc(-c3cccn3CC(=O)Nc3cc(F)ccc3Cl)n2)cc1F	-10%
CN1C(=O)C(CC(=O)NCC2CCN(Cc3ccc(F)cc3)CC2)=C2CCCCC21 (stereo not drawn)	5µM*
COc1ccccc1C(=O)N1CCC(OC2CCN(C)CC2)CC1	-5%
O=C(N1CCN(c2ncncn2)CC1)N(c1ccccc1)c1ccccc1	-6%
COc1ccc(-n2nc(C3CCCN(C(=O)c4ccccc4)C3)[nH]c2=O)cc1 (stereo not drawn)	11µM*
COc1ccc(CCNC(=O)c2c(Nc3ccccc3C)sc(C(=O)c3ccccc3)c2N)cc1OC	i
CCN(CC)CCCNC(=O)Cn1ncc2c3ccccc3n(Cc3ccccc3)c2c1=O	-22%
COc1cc(NC(=O)Nc2nnc(N3CCCCC3)s2)cc(OC)c1	-8%
Cn1cc(CCC(=O)N2CCN(Cc3ccccc3)CC(O)C2)cn1 (stereo not drawn)	-19%
Cc1ccc(-c2nc(CCNC(=O)c3ccc(C)c(C)c3)cs2)cc1	14%
COc1ccc([C@H]2C[C@@H](O)[C@@H](O)[C@@H]2NC(=O)Nc2ccc(C(F)(F)F)cc2)cc1	3.2µM*
O=C(c1ccoc1)N1CC2CC(C1)[C@H]1CCCC(=O)N1C2 (stereo partly drawn)	6%
CC(C)(C)CC(=O)N1C[C@@H]2C[C@H]1C(=O)N(CC1CC1)c1ccccc1O2	-15%[44.1 µM]
O=C(c1ccc(Cl)nc1)N1CCn2c(nn(-c3ccc(F)cc3)c2=O)C1	-10%
O=C(c1ccc(Cn2ccnc2)o1)N1CCC2(CC1)NCCc1c2[nH]c2ccccc12	13µM*
O=C(Cn1ccnc1)N1CCC(N2C(=O)C3(CCCC3)C2c2ccccc2)CC1 (stereo not drawn)	-7%
CCn1ccc2cc(S(=O)(=O)N3CCC(C(=O)NCc4ccc(F)cc4)CC3)ccc21	13%
COc1ccc(-c2noc(-c3nnn4c3COC(c3ccc(C)cc3C)C4)n2)cc1F (stereo not drawn)	i
N#Cc1cccc(CN[C@@H]2CO[C@H](CNC(=O)c3ccncc3)[C@H]2O)c1	-10%[44.1 µM]
C=Cc1ccc(Cn2c(C(=O)O)c(CNCc3ccccc3)c3ccc(OC)cc32)cc1	11µM*
SMILES	Pf Dd2 inh
CCOc1ccc(N2CC(c3nc4ccccc4n3CCCCOc3ccc(OC)cc3)CC2=O)cc1 (stereo not drawn)	13µM*
COc1cc2[nH]c(=O)n(CCCC(=O)N3CCN(c4cccc(C(F)(F)F)c4)CC3)c(=O)c2cc1OC	i
CC(=O)N(C)Cc1ccccc1C(F)(F)F	-2%[44.1 µM]
O=C(CN1C(=O)C(c2ccccc2)=NC12CCCCCC2)NC1CCCC1	i
Cc1ccc(CN2CCC(Cc3nc(-c4cccnc4)n[nH]3)C2)cc1C (stereo not drawn)	i
Cc1noc(C)c1S(=O)(=O)N1CCC(C(=O)Nc2ccc(Br)cc2)CC1	-12%
CN(CC1CCOCC1)C(=O)c1cccc(Br)c1	-16%
O=C(NC1CC1)c1ccc(Cn2c(SCc3ccc(F)cc3)nc3cccnc32)cc1	-2%
CC(C)(N)C(=O)N1CCC(n2nccc2NC(=O)c2cccc(F)c2)CC1	-8%
CCCn1c(C)cnc1CC1CCN(C(=O)c2ccccn2)C1 (stereo not drawn)	19%
Cc1noc(-c2ccn3c(CNC(=O)Cc4ccccc4Cl)nnc3c2)n1	-8%
Cc1ccc(NC(=O)c2c(C)oc3ncnc(N4CCCCC4)c23)c(C)c1	17%
CCCn1nccc1C(=O)N1CCCC(CCc2cccc(C(F)(F)F)c2)C1 (stereo not drawn)	i
CN(C)[C@H]1CCCCN(C(=O)c2ccc(CSc3ccccn3)cc2)C1	i
Cc1ccc(NC(=O)c2cc(S(=O)(=O)NC3CCCCCC3)ccc2F)cc1F	4.5µM*
CN(Cc1ccc(-c2ccccc2)cc1)C(=O)Cc1ccc(F)cc1	-4%[44.1 µM]
COc1ccc(CCNC(=O)CSC2=Nc3ccccc3C3=NC(CCC(=O)NCc4ccccc4)C(=O)N23)cc1OC (stereo not drawn)	-6%
COc1ccc(NC(=O)c2ccc(-c3nnc4ccc(NC(=O)C5CCC5)cn34)cc2)cc1	1µM*
COc1ccc(-c2nc(N3CCOCC3)cc3c2CN(Cc2ccccc2)C3=O)cn1	-10%[44.1 µM]
CN1CCN(c2nc3c(c(=O)[nH]2)CCN(Cc2ccccc2Br)CC3)CC1	i[5.79 µM]
Cn1nc2n(c1=O)CCN(CC1CCCCC1)CC2	-8%
Cc1ccccc1-c1nn(-c2ccc(F)cc2F)cc1CN1CCC(O)CC1	11µM*
Cc1ccc(NC(=O)N2CCC(CCNC(=O)C3CCC3)CC2)cc1F	-15%
COc1ccc2c(c1)-c1nc(NC(=O)c3cc(OC)c(OC)c(OC)c3)sc1CC2	5µM*
